Source: PubChem BioAssay (NCI)
Compounds without any hit were thinned out: in the full panel of roughly 83,000, 20% have a hit.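 Single-dose data. Exposure time 48 hours. Values below 10 considered active.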 Activity calls are given as the source filed them.

Columns and labels:
Assay in all cases: NCI-60 one-dose screen, 48 h (100 = growth as untreated, 0 = no growth, -100 = all killed)
Conditions in all cases: 10 µM unless noted
[1] = test system: NCI-H23 lung
[2] = test system: NCI-H226 lung
[3] = test system: NCI-H322M lung
[4] = test system: HOP-62 NSCLC
[5] = test system: NCI-H460 lung
[6] = test system: HOP-92 NSCLC
[7] = test system: NCI-H522 lung
[8] = test system: A549/ATCC NSCLC
[9] = test system: 786-0 renal
[10] = test system: COLO 205 colon
[11] = test system: DU-145 prostate
[12] = test system: K-562 leukemia
[13] = test system: MALME-3M melanoma
[14] = test system: MDA-MB-231 breast
[15] = test system: RXF 393 renal
[16] = test system: SF-268 CNS
[17] = test system: SF-295 CNS
[18] = test system: UACC-257 melanoma
[19] = test system: M14 melanoma
[20] = test system: SF-539 CNS

Measured: growth

NC(=S)N/N=C\c1nccc2c(N)cccc12
active: [2] -5.48% | [3] 4.54% | [4] -7.04% | [5] 3.27% | [7] 6.31% | [13] 3.21% | [16] 8.21% | [17] -15.5% | [18] 7.45% | [19] -34.8%
inactive: [1] 15.6% | [6] 19.8% | [8] 12.4% | [9] 14.2% | [10] 16.2% | [11] 11% | [12] 14.2% | [14] 49% | [15] 35.8%

N=C1C=C(N)C(=O)c2ccccc21
active: [1] -82.3% | [2] -63% | [3] -88.4% | [4] -94.3% | [5] -67.8% | [6] -38.8% | [7] -67% | [8] -71.7% | [9] -99.6% | [10] -93.7% | [11] -99.5% | [12] -4.96% | [13] -83.7% | [14] -12.5% | [15] -97.1% | [16] -68.4% | [20] -95.8% | [18] -77.2% | [19] -86.5%

CCCC[n+]1c(/C=C\c2c(OC)cc(OC)cc2OC)ccc2ccccc21
active: [1] -4.06% | [2] 9.84% | [3] 4.8% | [5] -43.2% | [6] -20% | [7] -73.4% | [8] -22.9% | [10] -53.3% | [12] 0.911% | [14] -15.1% | [17] -74.7% | [18] -41.5% | [19] 9%
inactive: [4] 13.8% | [9] 21.5% | [11] 23% | [13] 13% | [16] 22% | [20] 10.3%

Cn1ccc(=Nc2ccc(NC(=O)c3ccc(N=c4ccn(C)c5ccc([N+](=O)[O-])cc45)cc3)cc2)cc1
active: [15] -0.0973%
inactive: [1] 73.8% | [2] 70% | [3] 104% | [4] 52.6% | [5] 98.5% | [6] 70.9% | [7] 52.7% | [8] 65.5% | [9] 78.8% | [10] 56.6% | [11] 47% | [12] 96% | [13] 61.9% | [14] 56.6% | [16] 37.1% | [17] 105% | [18] 86.9% | [19] 76.8%

CN(C)c1ccc(/C=C/c2ccnc3ccccc23)cc1
inactive: [1] 58.6% | [2] 23.5% | [3] 97.3% | [4] 61.8% | [5] 21.7% | [6] 27.2% | [8] 24.7% | [9] 54.7% | [10] 40.6% | [11] 78.1% | [12] 25.1% | [13] 60.2% | [14] 57.4% | [16] 70% | [17] 31.7% | [20] 47.2% | [18] 41.9% | [19] 44.3%
active: [7] -24%

Cc1nnc(N/N=C/c2ccc([N+](=O)[O-])o2)[nH]c1=O
inactive: [1] 22.6% | [2] 16.2% | [3] 16.6% | [4] 11.3% | [5] 11.3% | [7] 17.1% | [8] 28.5% | [9] 14.9% | [11] 19.4% | [12] 10.7% | [14] 28.7% | [16] 19.4% | [18] 33.5%
active: [6] -35.8% | [10] -56.5% | [13] -30.8% | [17] -40.4% | [20] -8.83%

N=C(N)Sc1cccc[n+]1[O-]
inactive: [1] 55.6% | [2] 78.7% | [3] 68.9% | [4] 79% | [5] 21.8% | [6] 104% | [7] 37% | [8] 54.5% | [9] 76.7% | [10] 39.8% | [11] 35.5% | [12] 33.2% | [13] 22.2% | [14] 59.6% | [15] 22.2% | [16] 62.6% | [17] 68.7% | [18] 58% | [19] 18.4%

CCOc1ccc(C(C[N+](=O)[O-])Sc2ccccc2N)cc1 (centres undefined)
active: [9] -63.2% | [11] -19.9% | [12] 9.12% | [15] -65.3% | [20] -44.5% | [19] -41.2%
inactive: [1] 10.2% | [2] 78.6% | [3] 88.2% | [4] 92.1% | [5] 58.9% | [6] 82.7% | [7] 85.3% | [8] 62.9% | [10] 10.1% | [13] 68% | [14] 18.4% | [16] 120% | [17] 40.4% | [18] 59.2%

O=[N+]([O-])c1ccc(C2N(Cc3ccc(Cl)cc3)CCN2Cc2ccc(Cl)cc2)cc1
inactive: [1] 97.5% | [2] 95.1% | [3] 75.5% | [4] 94.5% | [5] 101% | [7] 75.8% | [8] 96% | [9] 81.7% | [11] 107% | [12] 67% | [13] 109% | [14] 79.6% | [15] 74.4% | [16] 90.1% | [17] 92.1% | [20] 86.3% | [18] 92% | [19] 86.2%
active: [6] -1.91%

O=C(/C=C/c1ccccc1)c1ccccc1O
inactive: [1] 82.3% | [2] 91.6% | [3] 90.2% | [4] 103% | [5] 93.2% | [6] 74.4% | [7] 69.6% | [8] 83.9% | [9] 79.7% | [10] 105% | [12] 51.6% | [13] 97.2% | [14] 91.5% | [15] 65.7% | [16] 85.2% | [17] 94.8% | [20] 89.9% | [18] 91.8% | [19] 92.3%

O=C(Cc1nc2cc(Cl)c(Cl)cc2nc1CC(=O)c1cccnc1)c1cccnc1
inactive: [1] 88.1% | [2] 77.2% | [3] 78.4% | [4] 86.3% | [5] 82.6% | [6] 78% | [7] 58.8% | [8] 93.5% | [9] 58.7% | [10] 89.8% | [11] 93.5% | [12] 49.6% | [13] 65.5% | [15] 87.9% | [16] 82.2% | [17] 94.1% | [20] 78.7% | [18] 95.7% | [19] 76.5%

Oc1cc(Cl)ccc1Cc1ccc(Cl)cc1O
active: [6] -14.4%
inactive: [1] 20.6% | [2] 96.6% | [3] 97% | [4] 60.5% | [5] 46% | [7] 33.8% | [8] 73.7% | [9] 92.8% | [11] 90% | [12] 37.2% | [13] 32.9% | [14] 59.7% | [15] 73.8% | [16] 65.2% | [17] 32.3% | [20] 56.3% | [18] 58.7%

CC1=CC(=NC(=O)CBr)C=C/C1=N\S(=O)(=O)c1ccccc1
active: [7] -80.4%
inactive: [1] 80.2% | [2] 68.3% | [3] 107% | [4] 75.1% | [5] 98.4% | [6] 52.9% | [8] 87% | [9] 53.6% | [10] 59.5% | [11] 76.8% | [13] 21.9% | [14] 67.5% | [15] 82.4% | [16] 64.8% | [20] 91.6% | [19] 72.8%

CCOc1ccc(Nc2nc3c(s2)C(=O)c2ccccc2C3=O)cc1
inactive: [1] 41.9% | [2] 87% | [3] 105% | [4] 113% | [5] 94.4% | [6] 85.1% | [7] 51.5% | [8] 94% | [9] 108% | [10] 100% | [12] 37.2% | [13] 52.9% | [14] 33.9% | [15] 105% | [16] 73% | [17] 102% | [20] 108% | [18] 94.7% | [19] 85.9%

CC(C)(C)CC(C)(C)c1ccc(OCCOCCSC(=N)N)cc1
inactive: [1] 30.8% | [2] 92.4% | [3] 67.9% | [4] 96.1% | [5] 23.4% | [6] 37% | [8] 68.8% | [11] 53.8% | [16] 69% | [17] 36.9% | [20] 64.3% | [18] 73%
active: [7] -3.81% | [9] -36% | [10] -80.6% | [12] 3.14% | [13] -60.8% | [15] -36.3% | [19] -67.7%

O=C(c1ccc(O)c(Br)c1)c1ccc(O)c(Br)c1
inactive: [1] 103% | [2] 109% | [3] 113% | [4] 102% | [5] 111% | [6] 101% | [7] 115% | [8] 109% | [9] 107% | [10] 112% | [11] 87% | [13] 106% | [14] 101% | [15] 107% | [16] 90.6% | [17] 118% | [20] 90.1% | [18] 110%

Nc1ccc(Oc2ccccc2)c(Cl)c1
inactive: [1] 108% | [2] 94.2% | [3] 86.3% | [4] 86.6% | [5] 106% | [6] 82.6% | [7] 108% | [8] 94.6% | [9] 84.9% | [10] 96.2% | [11] 104% | [12] 115% | [14] 111% | [15] 100% | [16] 93% | [17] 92.1% | [20] 91.7% | [18] 94.7% | [19] 94.6%
